The record followed here is PubChem BioAssay (Tox21).

Each structure is given as a SMILES string. Records with an inconclusive call do not appear. A number with no mark means an inactive call. Activity calls are given as the source filed them. Unless noted, calls come from the whole dose curve; as a rule, active = well fitted curve in the direction sought with a large enough effect in the repeat runs; inconclusive = weak or mixed curves; inactive = no such curve, though single readings can be large; an effect the other way counts as inactive or inconclusive.

Test [1] in a line: qHTS assay to identify small molecule agonists of the peroxisome proliferator-activated receptor delta (PPARd) signaling pathway - cell viability counter screen (AID 743211). Note: nearly all actives have a fitted effect of over 55% in size. Note: potency is the fitted concentration of half-maximal effect. Summed up: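 Read-out: CellTiter-Glo luminescence, 30 min RT, measured in the same wells as the beta-lactamase reporter. Cells: GeneBLAzer PPAR delta UAS-bla HEK293H, 3000 cells/well, compound exposure 17 h at 37C.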

The target of test [2] is Peroxisome proliferator-activated receptor delta (Homo sapiens) (UniProt Q03181). As to the kind of experiment: qHTS assay to identify small molecule agonists of the peroxisome proliferator-activated receptor delta (PPARd) signaling pathway (AID 743212; calls by dose curve; note: potency is the fitted concentration of half-maximal effect). Put shortly:
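HEK293H PPARd-bla cells; 5 h preincubation 37 C/5% CO2; compound (DMSO) 37 C; LiveBLAzer B/G FRET substrate 2 h RT; fluorescence intensity.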
In general terms: qHTS replaces the single test concentration by a dilution series.

Test [3] can be described thus: qHTS assay to identify small molecule antagonists of the peroxisome proliferator-activated receptor delta (PPARd) signaling pathway - cell viability counter screen (AID 743213). Note: nearly all actives have a fitted effect of over 50% in size. Note: potency is the fitted concentration of half-maximal effect. Summed up: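 PPARd-bla HEK293H cells were treated with compounds plus agonist L165041 (300 nM final) for 17 h at 37 C. Viability was then read in the same wells by CellTiter-Glo luminescence after 30 min at room temperature.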

Test [4] deals with Peroxisome proliferator-activated receptor delta (Homo sapiens) (UniProt Q03181). Nature of the test: qHTS assay to identify small molecule antagonists of the peroxisome proliferator-activated receptor delta (PPARd) signaling pathway (AID 743215; active = well fitted inhibition curve with a large enough effect in the signal ratio in the repeat runs, not every such curve was filed as active; the % refers to the signal ratio;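 note: cells stimulated with agonist L165041 at 300 nM final during compound exposure; series mostly up to about 62 µM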). Put shortly:
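Antagonist-mode beta-lactamase reporter screen: HEK293H cells with UAS-bla under PPARd control, stimulated by 300 nM L165041 (final) alongside test compound for 17 h at 37 C, then FRET fluorescence after 2 h substrate incubation.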

A short description of test [5]: qHTS assay to identify small molecule agonists of the farnesoid-X-receptor (FXR) signaling pathway - cell viability counter screen (AID 743218). Note: nearly all actives have a fitted effect of over 45% in size. Note: potency is the fitted concentration of half-maximal effect. Put shortly:
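In GeneBLAzer FXR-UAS-bla HEK 293T cells, compounds act for 16 h at 37 C. Cell viability is then scored in the reporter wells by CellTiter-Glo, 30 min at RT, luminescence.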

Test [6] in a line: qHTS assay to identify small molecule antagonists of the farnesoid-X-receptor (FXR) signaling pathway - cell viability counter screen (AID 743221; active = well fitted cell-killing curve with a large enough effect in the repeat runs, not every such curve was filed as active; note: nearly all actives have a fitted effect of over 50% in size; note: potency is the fitted concentration of half-maximal effect). Summed up: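 HEK 293T FXR-bla cells, 5 h pre-incubation; compound + CDCA 50 uM final, 16 h, 37 C; beta-lactamase FRET read first, then CellTiter-Glo luminescence, 30 min RT.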
Test [7] addresses Vitamin D3 receptor (Homo sapiens) (UniProt P11473). Nature of the test: qHTS assay to identify small molecule agonists of the vitamin D receptor (VDR) signaling pathway (AID 743222; calls by dose curve). Put shortly:
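Agonist activity measured in VDR-bla reporter cells. Exposure 16 h, 37C, 5% CO2; detection by B/G FRET substrate, 2 h RT.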

Test [8] shares this target. Nature of the test: qHTS assay to identify small molecule antagonists of the vitamin D receptor (VDR) signaling pathway (AID 743223; active = well fitted inhibition curve with a large enough effect in the signal ratio in the repeat runs, not every such curve was filed as active; the % refers to the signal ratio). Summed up:
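Beta-lactamase reporter read-out: FRET substrate fluorescence after 2 h at room temperature, following 16 h exposure of VDR-bla cells to test compound plus 3 nM (final) 1alpha,25-dihydroxyvitamin D3 agonist at 37C.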

Test [9] deals with Bile acid receptor (Homo sapiens) (UniProt Q96RI1). Nature of the test: qHTS assay to identify small molecule antagonists of the farnesoid-X-receptor (FXR) signaling pathway (AID 743217; active = well fitted inhibition curve with a large enough effect in the signal ratio in the repeat runs, not every such curve was filed as active; the % refers to the signal ratio; note: potency is the fitted concentration of half-maximal effect). Summed up:
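Beta-lactamase reporter under UAS control in HEK 293T cells; compound exposure 16 h at 37 °C in the presence of chenodeoxycholic acid (50 uM final); signal from B/G FRET substrate after 2 h at room temperature.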

Test [10] has the same target. Nature of the test: qHTS assay to identify small molecule agonists of the farnesoid-X-receptor (FXR) signaling pathway (AID 743220; active = well fitted activation curve with a large enough effect in the signal ratio in the repeat runs, not every such curve was filed as active; the % refers to the signal ratio). Put shortly: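 Beta-lactamase reporter under UAS control in GeneBLAzer FXR HEK 293T cells (5000/well) measured with LiveBLAzer FRET substrate after 2 h at room temperature. Compound exposure lasted 16 h at 37C.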
% is set by controls: 0 for no effect and ±100 for the full control effect.

Peroxisome proliferator-activated receptor delta (Homo sapiens), sequence (Q03181 whole entry, looked up): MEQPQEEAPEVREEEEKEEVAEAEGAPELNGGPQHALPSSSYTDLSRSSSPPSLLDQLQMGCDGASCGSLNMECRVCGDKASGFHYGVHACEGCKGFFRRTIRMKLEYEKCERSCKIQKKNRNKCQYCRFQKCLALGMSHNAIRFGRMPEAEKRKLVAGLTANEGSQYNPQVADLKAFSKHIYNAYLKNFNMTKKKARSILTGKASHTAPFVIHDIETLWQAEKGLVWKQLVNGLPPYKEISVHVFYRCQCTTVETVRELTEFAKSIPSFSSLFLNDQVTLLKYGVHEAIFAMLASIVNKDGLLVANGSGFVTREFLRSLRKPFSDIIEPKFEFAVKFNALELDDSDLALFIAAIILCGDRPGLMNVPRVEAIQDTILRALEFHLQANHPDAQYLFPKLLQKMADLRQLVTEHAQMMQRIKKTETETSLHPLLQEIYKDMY
Bile acid receptor (Homo sapiens), sequence (Q96RI1 whole entry, looked up): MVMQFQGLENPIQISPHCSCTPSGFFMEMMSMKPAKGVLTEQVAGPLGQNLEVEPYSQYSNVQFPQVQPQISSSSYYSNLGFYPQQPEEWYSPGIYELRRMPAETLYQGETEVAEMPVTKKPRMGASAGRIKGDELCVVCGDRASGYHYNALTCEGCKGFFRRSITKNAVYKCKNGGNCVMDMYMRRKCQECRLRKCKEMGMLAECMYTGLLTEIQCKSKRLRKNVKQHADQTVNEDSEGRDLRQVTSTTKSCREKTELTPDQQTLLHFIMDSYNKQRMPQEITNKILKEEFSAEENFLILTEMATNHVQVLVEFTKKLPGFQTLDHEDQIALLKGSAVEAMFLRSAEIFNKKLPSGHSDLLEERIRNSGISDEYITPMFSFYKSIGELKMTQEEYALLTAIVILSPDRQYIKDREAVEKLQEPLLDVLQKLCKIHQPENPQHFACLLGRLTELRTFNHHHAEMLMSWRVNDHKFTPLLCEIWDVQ
Vitamin D3 receptor (Homo sapiens), sequence (P11473 whole entry, looked up): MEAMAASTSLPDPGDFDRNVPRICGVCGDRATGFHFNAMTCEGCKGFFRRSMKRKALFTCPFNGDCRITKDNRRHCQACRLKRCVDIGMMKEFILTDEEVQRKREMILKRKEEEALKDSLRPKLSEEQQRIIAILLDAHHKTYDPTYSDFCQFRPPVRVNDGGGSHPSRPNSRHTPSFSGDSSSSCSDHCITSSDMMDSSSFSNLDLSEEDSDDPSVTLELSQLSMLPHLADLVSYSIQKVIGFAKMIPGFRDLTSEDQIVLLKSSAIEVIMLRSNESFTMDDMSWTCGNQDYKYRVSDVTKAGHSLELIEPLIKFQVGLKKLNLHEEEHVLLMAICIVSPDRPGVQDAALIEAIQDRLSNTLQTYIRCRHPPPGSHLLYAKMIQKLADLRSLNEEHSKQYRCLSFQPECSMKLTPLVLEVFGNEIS

With `O=C(NCCO[N+](=O)[O-])c1cccnc1`, the Potency result in test [1], in [2], in [3], in [4], in test [5] and in test [6] was “inactive” throughout. In addition, the Potency entry in test [7] is “inactive”. For the same molecule, the call in test [8] was inactive.

For the molecule `COc1cc2nc(N(C)CCCNC(=O)C3CCCO3)nc(N)c2cc1OC` (stereo not drawn), the Potency result in [1], in [2], in test [3], in [4], in test [5] and in test [6] was “inactive” throughout.

As to `ClCCOCCOCCCl`, the Potency entry in [1], in test [2], in test [3], in test [4], in [5] and in test [6] was “inactive” throughout. Moreover, in test [7], the Potency entry was “inactive”. In addition, the molecule was called inactive in test [8].

Consider `Cc1c(N)cccc1[N+](=O)[O-]`, for which the Potency result in test [1], in test [2], in test [3], in test [4], in [5] and in test [6] was “inactive” throughout.

Regarding `Cc1ccc(N=Nc2c(O)c(C(=O)O)cc3ccccc23)c(S(=O)(=O)O)c1`, the Potency result in test [1], in [2], in [3], in test [4], in test [5] and in [6] was “inactive” in each case.

Consider `CC(CSC(=O)c1ccccc1)C(=O)N1C[C@@H](Sc2ccccc2)C[C@H]1C(=O)O` (stereo partly drawn), for which the Potency entry in test [1], in test [2], in test [3], in test [4], in test [5] and in test [6] was “inactive” throughout.

Take `CCOC(=O)c1cccnc1`: the Potency result in [1], in test [2], in [3], in test [4], in test [5] and in test [6] was “inactive” in each case.

As for `OCCNCc1ccccc1`, the Potency result in test [1], in [2], in test [3], in [4], in test [5] and in test [6] was “inactive” throughout. Besides, the Potency entry in test [7] was “inactive”.

On to `OC(C#CCN1CCCC1)(c1ccccc1)c1ccccc1`, for which the Potency entry in [1], in test [2], in test [3], in [4], in test [9] and in test [6] was “inactive” each time. Further, the Potency result in test [7] is “inactive”.

For the molecule `CC(C)(C)OCC1CO1` (stereo not drawn), the Potency result in [1], in test [2], in [3], in [4], in test [5] and in test [6] was “inactive” each time. For the same molecule, in [7], the Potency entry is “inactive”. Moreover, in test [8], the call was inactive.

As for `O=C1OC(CN2CCOCC2)CN1/N=C/c1ccc([N+](=O)[O-])o1` (stereo not drawn), the Potency result in test [1], in test [2], in [3], in [4], in test [5] and in [6] was “inactive” throughout. Also, the Potency result in [7] is “inactive”. In addition, the result in test [8] was inactive.

Regarding `CNC(=O)CN(CCN(CCN(CC(=O)[O-])CC(=O)NC)CC(=O)[O-])CC(=O)[O-].O.[Gd+3]`, the Potency entry in test [1], in [2], in [3], in test [4], in test [5] and in test [6] was “inactive” throughout. Further, the Potency entry in test [7] is “inactive”. The outcome in [8] was inactive.

As for `CCOC(=O)C(=O)CCc1ccccc1`, the Potency entry in test [1], in [2], in [3], in [4], in [5] and in test [6] was “inactive” each time.

`O=[N+]([O-])c1ccc2[nH]ncc2c1`: the Potency entry in test [1], in [2], in [3], in [4], in test [5] and in test [6] was “inactive” each time. In addition, the Potency entry in [7] is “inactive”. The outcome in [8] was inactive.

As for `Cc1ncc(CO)c(C=O)c1O`, the Potency entry in [1], in test [2], in test [3], in test [4], in test [5] and in [6] was “inactive” each time. In addition, the Potency result in test [7] is “inactive”. Moreover, the molecule was called inactive in test [8].

Consider `COC(C)OC`, for which the Potency result in [1], in [2], in [3], in [4], in [5] and in test [6] was “inactive” each time. Besides, in test [7], the Potency result was “inactive”.

With `Nc1ccc(S(=O)(=O)Nc2ccccc2)cc1`, the Potency result in test [1], in [2], in [3], in test [4], in [5] and in test [6] was “inactive” throughout.

As for `C/C=C/C(=O)CC`, the activity change, negative = cytotoxicity was 2.34% [at 13.2 µM] in test [1] and -0.419% [at 13.2 µM] in test [6]. The activation in test [2] was 2.05% [at 13.2 µM]. For the same molecule, the results for the viability change, negative = cytotoxic in [3] and in test [5] were 3.59% [at 13.7 µM] and 6.33% [at 13.2 µM], respectively. In addition, the ratio activity, negative = inhibition in test [4] is 2.27% [at 13.7 µM].

In the case of `CCO[C@H](Cc1ccc(OCCc2ccc(OS(C)(=O)=O)cc2)cc1)C(=O)O`, the Potency entry in test [1], in test [3], in test [4], in test [5], in test [6] and in [7] was “inactive” each time. Moreover, the Potency in test [2] is 11.9 µM (active).

`Cn1c(=O)cc(Oc2ccc(F)cc2F)c2cnc(NCC(C)(C)O)nc21`: the Potency entry in test [1], in test [2], in test [3], in [10] and in test [6] was “inactive” in each case. The Potency in test [9] was 43.6 µM (active).

As to `O[C@@H](COc1cccc2ncccc12)CN1CCN(C2c3ccccc3[C@@H]3[C@H](c4ccccc42)C3(F)F)CC1` (stereo partly drawn), the Potency in test [1] is 9.44 µM (active); in [3] it was 23.7 µM (active); in [5], 15 µM (active); in test [6], 21.1 µM (active). In test [2], the Potency result is “inactive”.

With `COc1cc2c(cc1OC)C(C(C(=O)N(CCc1ccc(OC)c(OC)c1OC)CCc1ccc(OC)c(OC)c1OC)c1ccccc1)=NCC2` (stereo not drawn), the Potency result in [1], in test [2], in test [3], in [4] and in test [6] was “inactive” in each case. Further, in [8], the molecule was called inactive.

As for `CN1CCC(=C2c3ccccc3Sc3ccccc32)CC1`, in test [1], the Potency is 26.6 µM (active). The Potency entry in [2], in test [4], in test [9], in [10] and in test [7] was “inactive” in each case. The molecule was classed as inactive in test [8].

`Nc1ccc([N+](=O)[O-])c(C(F)(F)F)c1`: the Potency result in test [1], in [2], in test [3], in [5], in test [10] and in test [6] was “inactive” throughout. In test [8], the outcome was inactive.

`CCCCCCCN`: the Potency entry in [1], in test [2], in [3], in test [5], in [10] and in test [6] was “inactive” in each case. The Potency result in [7] was “inactive”. Further, in test [8], the outcome was inactive.

On to `CCOCC(O)COc1ccc(NC(=O)CC[S+](C)C)cc1` (stereo not drawn), for which the Potency entry in [1], in [2], in test [4], in test [9], in test [5] and in test [6] was “inactive” in each case. In addition, the Potency result in test [7] is “inactive”.

Turning to `CC(=O)OC[C@H]1O[C@@H](n2ncc(=O)[nH]c2=O)[C@H](OC(C)=O)[C@@H]1OC(C)=O`, the Potency entry in test [1], in test [2], in test [3], in test [5], in test [10] and in test [7] was “inactive” in each case.

With `CCCCCCCCO[C@@H]1O[C@H](CO)[C@@H](O)[C@H](O)[C@H]1O`, the Potency result in test [1], in test [2], in [3], in test [9], in [5] and in test [10] was “inactive” in each case. Further, the Potency entry in test [6] and in [7] was “inactive” in each case.

For the molecule `O=C1CCC(=O)O1`, the Potency entry in test [1], in test [2], in test [4], in test [9], in test [5] and in [10] was “inactive” in each case. The Potency entry in test [6] and in test [7] was “inactive” each time.

As for `c1ccc(-c2ccccn2)nc1`, the Potency result in test [1], in test [2], in test [3], in test [4], in test [5] and in test [6] was “inactive” each time. For the same molecule, the Potency entry in [7] was “inactive”. The molecule was called inactive in test [8].
